Several values for one entry are separate records, joined by “and”; a condition that tells them apart may be missing. Identical values can stand only once. In all, about 4,300 compounds went through this assay and about 4,000 (93%) were called active.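 Rule for the calls: active = inhibition above its plate's cutoff, the mean test-well inhibition plus 3 SD (cut at about 4.8% in these data); inactive = the rest.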 The set was probably picked from earlier hits. A selection follows.

What is called inhibition is how much of the control response was suppressed.

This assay in a line: DNA CAG/GTC dye complex inhibitors – biochemical, fluorescence, TO-PRO-1 dye, d(CAG) DNA oligo, counter-screen for rCAG RNA repeat binder project (AID 652068).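 Note: 0% = DNA dye mix with DMSO and 100% = 100 µM mitoxantrone; hits displace the dye from DNA and so lower well fluorescence.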 The note with it: d(CAG) DNA oligo TO-PRO-1 dye displacement, at 3 µM, stronger effect = higher value. For orientation: A counterscreen serves to expose hits that act by an unwanted route or on another target.
Consider `O=C(COc1ccccc1Cl)Nc1ccc(C(=O)c2ccc(C(=O)O)cc2)cc1`, for which the inhibition is 3.95% (inactive).

For `Cc1ccc([C@@H]2CC=C(C(=O)O)[C@H](c3cccc(Cl)c3)N2S(=O)(=O)c2ccc(C)cc2)cc1`, the inhibition was 41.1% (active).

As to `N#CCC(=O)Nc1ccc(C(=O)OCC(=O)Nc2sc3c(c2C#N)CCCC3)cc1`, the inhibition is 17% (active).

Regarding `COc1ccc(C(N)c2csc(NC(=O)Nc3cccc(C(F)(F)F)c3)n2)cc1` (stereo not drawn), the inhibition is 10.1% (active).

On to `COc1cc(OC)c(S(=O)(=O)Nc2ccccc2C(=O)O)cc1S(=O)(=O)Nc1ccccc1C(=O)O`, for which the inhibition is 6.92% (active).

For the molecule `Cc1ccccc1-c1ccc2c(c1)O[C@@H](CN(C)Cc1ccc(C(=O)O)cc1)[C@@H](C)CN([C@H](C)CO)S2(=O)=O`, the inhibition was 21.1% (active).

For `N#Cc1ccccc1CN1C(=O)S/C(=C/c2cccn2-c2cccc(C(=O)O)c2)C1=O`, the inhibition is 25.7% (active).

Consider `Cc1oc2c(F)c(F)c(F)c(F)c2c1S(=O)(=O)Nc1cccc(C(F)(F)F)c1`, for which the inhibition is 13.1% (active).

Regarding `Cc1ccc(-n2ncc3c(Nc4cccc(C(=O)O)c4)ncnc32)cc1`, the inhibition is 4.92% (active).

For the molecule `Cc1cc(F)ccc1S(=O)(=O)Nc1ncnc2scc(-c3ccc(F)cc3)c12`, the inhibition is 34.7% (active).

Regarding `Nc1cccc(-c2cc(-c3ccccc3)nc(-c3cccc(N)c3)n2)c1`, the inhibition is 6.95% (active).

Take `N#Cc1c(NC(=O)C2CC(Cl)=CCC2C(=O)O)sc2c1CCCCC2` (stereo not drawn): the inhibition is 9.19% (active).

`CCOC(=O)c1ccccc1N1C(=O)C2Sc3[nH]c(=O)sc3C(/C=C/c3ccccc3)C2C1=O` (stereo not drawn): the inhibition was 18.1% (active).

Take `COc1ccc(OC)c(NC(=O)CSc2nc(-c3ccccc3)cc(=O)[nH]2)c1`: the inhibition was 5.74% (active).

As to `Cc1ccc(NC(=O)CSc2nc(CSc3ccc(C)cc3)cc(=O)[nH]2)cc1`, the inhibition was 16.7% (active).

For `CC(C)c1ccc(CC(=O)N2CCC2(C)C(=O)NS(=O)(=O)c2ccc(C(C)(C)C)cc2)cc1` (stereo not drawn), the inhibition is 25.3% (active).

For `Cc1nnc(NC(=O)Nc2ccc(Cl)c(Cl)c2)s1`, the inhibition was 21.5% (active).

Regarding `O=C1c2cccc3cccc(c23)C(=O)N1CCCCCc1n[nH]c(=S)o1`, the inhibition was 6.52% (active).

For the molecule `Cc1cc(NS(=O)(=O)c2ccc(NC(=O)CSc3nnc(-c4ccc(C(C)(C)C)cc4)n3Cc3ccco3)cc2)nc(C)n1`, the inhibition was 4.42% (active).

Consider `COc1ccc(-c2cc(C(=O)NC(Cc3c[nH]c4ccccc34)C(=O)O)c(C)o2)cc1OC` (stereo not drawn), for which the inhibition was 16.9% (active).

In the case of `COc1ccc(OCC(=O)Nc2nnc(-c3ccco3)s2)cc1`, the inhibition is 8.39% (active).

For the molecule `COc1ccc(-c2nc3ccc(Br)cn3c2Cc2ccc(C)cc2)cc1OC`, the inhibition was 5.84% (active).

Consider `Cc1ccc(C)c(Cn2nnc3c(=O)[nH]c(C(=O)Nc4ccc(F)cc4)nc32)c1`, for which the inhibition is 11.1% (active).

As to `Cc1cc(Br)cn2c(Cc3cccc(F)c3)c(-c3cccc(Br)c3)nc12`, the inhibition was 2.14% (inactive).

On to `COc1ccc(C(CNC(=O)c2cccc(S(=O)(=O)Nc3ccccc3Cl)c2)N2CCOCC2)cc1` (stereo not drawn), for which the inhibition was 27.5% (active).

With `CC(=O)Nc1ccc(-c2csc(NC(=O)Nc3ccccc3)n2)cc1`, the inhibition was 22.8% (active).

`CCN1C(=O)/C(=C2/Sc3ccccc3N2CCCS(=O)(=O)O)SC1=S`: the inhibition was 7.23% (active) and 13.9% (active).

On to `COc1ccccc1/C=C/C=N/n1c(-c2ccc(Cl)cc2Cl)n[nH]c1=S`, for which the inhibition is 15.2% (active).

Take `O=C(c1cccnc1)N(c1cc2sc(=O)oc2c2ccccc12)S(=O)(=O)c1ccccc1`: the inhibition was 20.1% (active).

For `O=C1CC(c2ccccc2)=NN1c1ccc([N+](=O)[O-])cc1`, the inhibition was 14.2% (active).

Regarding `Cc1ccc(Sc2cc(C(=O)c3ccccc3C(=O)O)ccc2[N+](=O)[O-])cc1`, the inhibition was 29.8% (active).

For the molecule `Cc1ccc(-c2nn(-c3ccccc3)cc2/C=C2\SC(=S)N(CCCCCC(=O)O)C2=O)o1`, the inhibition was 28.4% (active).

Consider `Cc1ccc(Nc2nc(-c3ccc(O)cc3O)cs2)nc1`, for which the inhibition was 13% (active).

Consider `CCCCC[C@@H]1C=C(C(=O)O)[C@H](c2ccc(C#N)cc2)N1S(=O)(=O)c1ccc(C)cc1`, for which the inhibition was 20.6% (active).

`C=CCSc1nsc(NC(=O)Nc2cccc(C(C)=O)c2)n1`: the inhibition was 16.3% (active).

Turning to `O=[N+]([O-])c1cc(Br)c(O)c(/C=N/Nc2nc3ccccc3s2)c1`, the inhibition is 83.5% (active).

Consider `Cc1ccccc1S(=O)(=O)N1[C@@H](c2cccc(Cl)c2)C(C(=O)O)=CC[C@H]1c1ccc(Cl)cc1`, for which the inhibition was 53.5% (active).

`O=c1ccc2c(-c3ccccc3S(=O)(=O)O)c3ccc(O)c(O)c3oc-2c1O`: the inhibition was 69.2% (active).

`CN1CCN(S(=O)(=O)c2cccc(C(=O)Nc3sccc3C#N)c2)CC1`: the inhibition was 7.1% (active).

For `COc1ccc(Cl)cc1-n1c(=S)sc2c(=O)n(-c3ccc(F)cc3)c(SCC(=O)O)nc21`, the inhibition was 8.24% (active).

As for `COC(=O)c1ccc(COc2ccc(/C=C/C(=O)c3ccc(OC)c(CSCC(=O)O)c3)cc2OC)cc1`, the inhibition was 24.1% (active).

Take `Clc1ccccc1CSc1nnc(-c2ccco2)c(-c2ccco2)n1`: the inhibition was 30% (active).

With `COc1cc(NC(=O)c2ccccc2NS(=O)(=O)c2ccc(Cl)s2)cc(OC)c1`, the inhibition is 46.6% (active).

As to `O=C(O)c1ccc(N/N=C/c2cn(-c3ccccc3)nc2-c2cccs2)cc1`, the inhibition was 23% (active).

Consider `COC(=O)c1c(NC(=O)C2CC(C)=C(C)CC2C(=O)O)sc2c1CCCCC2` (stereo not drawn), for which the inhibition was 20.6% (active).

On to `COc1cc(C(=O)Nn2c(O)c(C3=c4ccccc4=NC3=O)sc2=S)ccc1O`, for which the inhibition is 8.15% (active).

For `Cc1nnc(SC(C(=O)Nc2cc(Cl)cc(Cl)c2)c2ccccc2)[nH]c1=O` (stereo not drawn), the inhibition was 28% (active).

As for `Cc1cc(C)cc(Oc2c(C(F)(F)F)oc3cc(OCC(=O)O)ccc3c2=O)c1`, the inhibition was 4.02% (inactive).

`O=c1cc(CN2CCN(S(=O)(=O)/C=C/c3ccccc3)CC2)c2ccc(O)cc2o1`: the inhibition is 13.1% (active).

Turning to `Cc1ccc(/C=C/C(=O)Nc2ccc([N+](=O)[O-])c(NC(=O)/C=C/c3ccc(C)o3)c2)o1`, the inhibition is 24.9% (active).

On to `O=C(Nc1ccc2c(c1)CCC2)c1cccc(S(=O)(=O)Nc2ccccc2Cl)c1`, for which the inhibition was 10.7% (active).

Turning to `O=c1oc(-c2ccccc2NS(=O)(=O)c2ccc(Cl)cc2)nc2ccccc12`, the inhibition is 8.49% (active).

With `Cc1ccc(-c2csc(C(C#N)=C(O)CN3CCN(C(=O)c4ccco4)CC3)n2)cc1`, the inhibition is 18.7% (active).

In the case of `CN(C(=O)COC(=O)c1cc(-c2ccco2)nc2ccccc12)C1CCS(=O)(=O)C1` (stereo not drawn), the inhibition is 13.2% (active).

In the case of `O=C(COc1ccc([N+](=O)[O-])cc1)Nc1cccc(C(=O)Nc2ccccc2C(=O)O)c1`, the inhibition was 24.8% (active).

As to `Cc1sc(NC(=O)c2ccc3ncsc3c2)c(C(N)=O)c1C`, the inhibition is 7.12% (active).

Take `O=C(NNC(=S)NC(=O)c1cn(-c2ccccc2)nc1-c1ccccc1)c1ccncc1`: the inhibition was 15.3% (active).

For the molecule `O=C(N/N=C/c1cccnc1)c1cc2ccccc2cc1O`, the inhibition was 4.9% (active).

As for `Cc1cc(N2C(=O)C(O)=C(C(=O)c3ccc(C)o3)C2c2ccc(OCc3ccccc3)cc2)no1` (stereo not drawn), the inhibition is 23.8% (active).

Take `O=C(Nc1cccc(Cl)c1)Nc1ccccc1NS(=O)(=O)c1cccs1`: the inhibition was 9.83% (active).

As for `CCC(C)Cn1c(O)cc2nn(-c3nc4ccccc4s3)c(=O)c-2c1C` (stereo not drawn), the inhibition was 30.4% (active).

In the case of `CCOc1ccc(-n2c(SCC(=O)Nc3cc(C(=O)O)ccc3Cl)nc3ccccc3c2=O)cc1`, the inhibition was 19.2% (active).

For the molecule `C=CCNc1nc(N)c(C(=C(C#N)C#N)c2ccccc2)s1`, the inhibition was 9.76% (active).

As for `O=C(Nc1ccccc1)Nc1nnc(COc2ccccc2F)s1`, the inhibition is 24.9% (active).

As for `Cc1cc(NS(=O)(=O)c2ccc(NC(=O)CSc3nnc(SCc4ccc(F)cc4)s3)cc2)nc(C)n1`, the inhibition was 13% (active).

`CC(Oc1ccc2ccccc2c1)C(=O)NNC(=S)NC(=O)c1ccco1` (stereo not drawn): the inhibition is 11.8% (active).

For `O=C(O)c1ccc(NC(=O)c2cn(-c3ccccc3)nc2-c2ccc(Cl)cc2)cc1`, the inhibition was 23.2% (active).

`CCSc1nsc(NC(=O)Nc2cccc(C(C)=O)c2)n1`: the inhibition was 12.6% (active).

Consider `CC1(C(=O)NS(=O)(=O)Cc2cccc(Cl)c2)CCN1C(=O)Cc1ccc(Cl)cc1Cl` (stereo not drawn), for which the inhibition was 36.2% (active).

Regarding `CC(Oc1ccc2c(-c3ccccc3)cc(=O)oc2c1)C(=O)NC(Cc1c[nH]c2ccccc12)C(=O)O` (stereo not drawn), the inhibition was 16.9% (active).

Turning to `N#Cc1c(-c2ccccc2)nc(SCc2cccc(C(F)(F)F)c2)[nH]c1=O`, the inhibition was 50% (active).

On to `CCOc1ccc(-n2c(O)c(/C=N/Nc3nnc(C)c(=O)[nH]3)c3ccccc3c2=O)cc1`, for which the inhibition is 22.9% (active).

`COc1cccc(-c2coc3cc4oc(=O)c(CC(=O)O)c(C)c4cc23)c1`: the inhibition is 11.6% (active).

On to `Cc1noc(NS(=O)(=O)c2ccc(NC(=O)c3oc4ccc(F)cc4c3C)cc2)c1C`, for which the inhibition is 25.4% (active).

Turning to `O=C(NC(=S)Nc1ccccc1C(=O)O)c1ccc(-c2ccc(Br)cc2)o1`, the inhibition was 40.4% (active).

Consider `Cc1ccc(S(=O)(=O)N2[C@@H](c3ccc(Br)cc3)C(C(=O)O)=C[C@H]2CC2CCCC2)cc1`, for which the inhibition is 34.4% (active).

As to `CCOc1ccc(C(=O)Nc2ccc(S(=O)(=O)Nc3cc(C)on3)cc2)cc1`, the inhibition was 6.38% (active).

Regarding `COc1ccc(S(=O)(=O)/N=C2\C=C(NS(=O)(=O)c3ccccc3)C(=O)c3ccccc32)cc1`, the inhibition was 56.1% (active).

Turning to `CC(=O)N(c1ccc2oc(=O)sc2c1)S(=O)(=O)c1ccc(C)cc1`, the inhibition is 3.88% (inactive).

For the molecule `O=C(Nc1nnc(-c2ccccc2)o1)c1cc(-c2cccs2)nc2ccccc12`, the inhibition was 28.7% (active).

Regarding `COc1ccc(NS(=O)(=O)c2cc(NC(=O)CC(=O)c3ccc([N+](=O)[O-])cc3)ccc2C)cc1`, the inhibition is 19% (active).

Consider `O=C(O)CCn1cc(/C=C/C(=O)c2ccc(Cl)cc2)c(-c2cccc(Br)c2)n1`, for which the inhibition is 53.6% (active).

As for `Cc1oc2cc([N+](=O)[O-])c(O)c([N+](=O)[O-])c2c1C(=O)c1ccc(Br)cc1`, the inhibition is 15.8% (active).

The values above are taken from PubChem BioAssay AID652068 (The Scripps Research Institute Molecular Screening Center, 2013).
